Data reported in PubChem BioAssay (Tox21).
Records with an inconclusive call do not appear. Active and inactive are the calls of the source. Unless noted, calls come from the whole dose curve; as a rule, active = well fitted curve in the direction sought with a large enough effect in the repeat runs; inconclusive = weak or mixed curves; inactive = no such curve, though single readings can be large; an effect the other way counts as inactive or inconclusive.

Experiments:
[1] = qHTS assay for small molecule agonists of the p53 signaling pathway (AID 651631; calls by dose curve; note: nearly all actives have a fitted effect of over 15% in size)
In short: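 Read-out is beta-lactamase FRET fluorescence measured 2 h after substrate addition at room temperature, in HCT-116 cells with a p53 response element-driven reporter exposed to compounds for 16 h at 37 °C.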

[2] = qHTS assay for small molecules that induce genotoxicity in human embryonic kidney cells expressing luciferase-tagged ATAD5 (AID 651632); note: nearly all actives have a fitted effect of over 15% in size
In short: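 Luminescent reporter readout, HEK293T ATAD5-luc line: 16 hr drug exposure (37C, 5% CO2) followed by Amplite, 30 min RT.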

[3] = qHTS assay for small molecule agonists of the p53 signaling pathway - cell viability (AID 651633; calls by dose curve;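 note: p53RE-bla HCT reporter cells with a stable beta-lactamase p53 reporter; series mostly up to about 83 µM; nearly all actives have a fitted effect of over 30% in size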)
In short: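 Viability counter-read: CellTiter-Glo luminescence (30 min, room temperature) in the same p53RE-bla plates. These plates had been exposed to compounds for 16 h at 37 C.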

[4] = qHTS assay for small molecules that induce genotoxicity in human embryonic kidney cells expressing luciferase-tagged ATAD5 - cell viability (AID 651634; calls by dose curve; note: nearly all actives have a fitted effect of over 25% in size)
In short: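 Viability read: CellTiter-Fluor fluorescence, 30 min at 37C. Cells: HEK293T, luciferase-tagged ATAD5. Exposure: 15.5 hr, 37C, 5% CO2, compound or DMSO vehicle.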

[5] = qHTS assay for small molecule disruptors of the mitochondrial membrane potential - cell viability (AID 720634; calls by dose curve;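 note: human HepG2 liver cancer cells; series mostly up to about 83 µM; nearly all actives have a fitted effect of over 20% in size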)
In short: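 HepG2, 1 hr compound, 37 C. ATP luminescence via CellTiter-Glo, 30 min RT, same well as m-MPI.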

[6] = qHTS assay to test for compound auto fluorescence at 590 nm (red) in HepG2 cells (AID 720674)
In short: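 1 hr compound incubation on HepG2 cells, 37 C, 5% CO2; plate read ex 540 nm / em 590 nm; intensities reported as Rose Bengal sodium equivalents.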

[7] = qHTS assay to test for compound auto fluorescence at 535 nm (green) in HepG2 cells (AID 720675)
[8] = qHTS assay to test for compound auto fluorescence at 460 nm (blue) in HEK293 cells (AID 720678)
In short: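 HEK293 cells (2,000/well, medium with 10% dialyzed FBS) attached 4-5 hr, then exposed to compound overnight at 37C, 5% CO2. Blue fluorescence read at 405/460 nm, with triamterene as reference fluorophore.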

[9] = qHTS assay to test for compound auto fluorescence at 590 nm (red) in HEK293 cells (AID 720679)
In short: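 HEK293 cells (2,000/well, 10% dialyzed FBS) attached 4-5 hr, then dosed with compound or DMSO and incubated overnight at 37C, 5% CO2. Red fluorescence read at 540/590 nm, Rose Bengal sodium as reference fluorophore.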

Measured: Potency

O=C(O)c1cc(O)c2c(c1)[O][Bi][O]2
inactive: all assays above

CC(C(=O)O)c1ccc(C2CCCCC2)c2ccccc12 (centres undefined)
inactive: all assays above

CCOC(=O)C1=C[C@@H](OC(CC)CC)[C@H](NC(C)=O)[C@@H](N)C1
inactive: all assays above

Cc1cccc(C)c1NC(=O)NC1=CCCN1C
inactive: all assays above

Cc1cccc(Nc2ncccc2C(=O)O)c1C
inactive: all assays above

Nc1nc2c(c(=O)[nH]1)N(C=O)C(CNc1ccc(C(=O)N[C@@H](CCC(=O)O)C(=O)O)cc1)CN2 (some centres undefined)
inactive: all assays above

CS(=O)(=O)Nc1cc2occ(NC=O)c(=O)c2cc1Oc1ccccc1
inactive: all assays above

CC(C)Cc1ccc([C@@H](C)C(=O)NS(C)(=O)=O)cc1
inactive: all assays above

COc1cc(C[C@@H]2NCCc3cc(O)c(O)cc32)cc(OC)c1OC
inactive: all assays above

NC(=O)OCC(O)COc1ccc(Cl)cc1 (centres undefined)
inactive: all assays above

O=c1[nH]cnc2[nH]cc(CN3CCCCC3)c12
inactive: all assays above

Oc1cc(O)cc(O)c1
inactive: all assays above

CCCCCCCCCCCCCCCCCC(=O)[O][Al]
inactive: all assays above

CCC(=O)OCC(=O)[C@@]1(OC(=O)CC)[C@H](C)C[C@H]2[C@H]3[C@H]([C@@H](O)C[C@@]21C)[C@@]1(C)C=CC(=O)C=C1C[C@H]3Cl
inactive: all assays above

Cn1cc(NC(=O)c2cc(NC(=O)c3cc(NC=O)cn3C)cn2C)cc1C(=O)NCCC(=N)N
inactive: all assays above

COc1cc2c(cc1OC)[C@@H](c1ccccc1)CN(C)CC2
inactive: all assays above

CC(=O)[C@@]1(O)CC[C@H]2[C@@H]3C=C(Cl)C4=CC(=O)[C@@H]5C[C@@H]5[C@]4(C)[C@H]3CC[C@@]21C
inactive: all assays above

Cc1nc(NS(=O)(=O)c2ccc(N)cc2)nc(C)c1Br
inactive: all assays above

CCCc1ccc(C(=O)O)cc1
inactive: all assays above

CO/N=C(\C(=O)N[C@@H]1C(=O)N2C(C(=O)O)=C(CSC(=O)c3ccco3)CS[C@H]12)c1csc(N)n1
inactive: all assays above

O=C1c2ccccc2C(=O)C1c1ccc(Cl)cc1
inactive: all assays above
